In PubChem BioAssay (NCI):
Compounds without any hit were thinned out: in the full panel of roughly 83,000, 20% have a hit.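 96-well plates, one dose, 48 hours. Percent growth reported; active if below 10.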 Active and inactive are the calls of the source.

Experiments:
Experiment in all cases: NCI-60 one-dose screen, 48 h (100 = growth as untreated, 0 = no growth, -100 = all killed)
Conditions in all cases: 10 µM unless noted
[1] = tested on: NCI-H23 lung
[2] = tested on: NCI-H226 lung
[3] = tested on: NCI-H322M lung
[4] = tested on: HOP-62 NSCLC
[5] = tested on: NCI-H460 lung
[6] = tested on: HOP-92 NSCLC
[7] = tested on: NCI-H522 lung
[8] = tested on: A549/ATCC NSCLC
[9] = tested on: 786-0 renal
[10] = tested on: COLO 205 colon

Measured: growth

CC(=O)Oc1ccccc1C(=O)NCCC[Se]C#N
inactive: [7] 65.2% | [8] 28.2% | [9] 104% | [10] 112%
active: [1] -13.8% | [2] -22.8% | [3] 2.65% | [4] -38.8% | [5] 1.89% | [6] -18.5%

COC(=O)C12CC(NC(=O)c3csc([C@@H](C[C@H](C(C)C)N(C)C(=O)[C@@H](NC(=O)[C@H]4CCCCN4C)C4CC4)OC(C)=O)n3)(C1)C2
active: [4] 6.31% | [5] 7.21% | [7] -4.14% | [10] -64.5%
inactive: [1] 29.4% | [2] 14.6% | [3] 45% | [6] 18.7% | [8] 13% | [9] 24.5%

CCn1c2ccccc2c2cc(C(=O)c3cccc4c3CCCN4)ccc21
inactive: [1] 100% | [2] 92.2% | [3] 102% | [4] 95.7% | [5] 101% | [6] 101% | [7] 115% | [8] 106% | [9] 99% | [10] 102%

CCn1cnc2c(Nc3cccc(Cl)c3)nc(N[C@@H]3CCCC[C@@H]3N)nc21
inactive: [2] 10.6% | [3] 15.4%
active: [1] -21.5% | [4] -11.1% | [5] 1.68% | [6] -9.78% | [7] -32.4% | [8] -7.67% | [9] 1.83% | [10] -67.6%

N#C[S-].[Au+].c1ccc(CN2[CH-]N(Cc3ccccc3)C(c3ccccc3)=C2c2ccccc2)cc1
active: [1] 8.69% | [5] 4.03% | [6] -25% | [7] -30.9% | [9] 7% | [10] -76.9%
inactive: [2] 24.4% | [3] 30.3% | [4] 16% | [8] 12.8%

CN1CCC(O)(c2ccc(F)cc2)C(C(=O)c2ccc(F)cc2)C1 (stereo not given)
inactive: [1] 99.3% | [2] 108% | [3] 98.7% | [4] 97.2% | [5] 109% | [6] 96.4% | [7] 78.9% | [8] 101% | [9] 102% | [10] 115%

COc1ccc(/C=C\c2cc(OC)c(OC)c(OC)c2)cc1NC(=O)/C=C/c1ccc(OC)c(OC)c1
active: [1] 0.102% | [10] -4.78%
inactive: [2] 35.9% | [3] 68.2% | [4] 39.5% | [5] 22% | [6] 115% | [7] 11.1% | [8] 41.7% | [9] 35.7%

COc1ccc(/C=C\c2cc(OC)c(OC)c(OC)c2)c(NS(=O)(=O)c2ccc(Cl)cc2)c1O
active: [5] 8.23% | [7] -36%
inactive: [1] 21.8% | [2] 18.4% | [3] 40.8% | [4] 49.8% | [6] 48.3% | [8] 16.7% | [9] 25.5% | [10] 20.9%

CC(C)(C)C(=O)OCOP(=O)(OCOC(=O)C(C)(C)C)C1CCCN(O)C1=O (stereo not given)
active: [1] -13.4% | [2] -1.39% | [5] 1.85% | [6] 7.23% | [7] -7.58% | [10] -16.8%
inactive: [3] 14.7% | [4] 18.2% | [8] 10.8% | [9] 12.4%

C[S+]1C=Cc2ccccc2C1c1ccc(Cl)cc1 (stereo not given)
active: [6] -54.5%
inactive: [1] 83.7% | [2] 85.1% | [3] 99.5% | [4] 126% | [5] 99.6% | [7] 18.9% | [8] 78.9% | [9] 111% | [10] 114%

C[C@@H]1C[C@@]2(C)[C@@H](CC[C@@H]3[C@@H]2CC[C@]2(C)C(=O)CC[C@@H]32)CC1=O
inactive: [1] 104% | [2] 102% | [3] 96.1% | [4] 78.9% | [5] 108% | [6] 71.7% | [7] 91.9% | [8] 82.7% | [9] 93.2% | [10] 99.5%

COc1ccc(/C=C\c2cc(OC)c(OC)c(OC)c2)cc1OCC(=O)Nc1nc2ccc(F)cc2s1
inactive: [1] 34.4% | [2] 42.4% | [3] 70.8% | [4] 51% | [5] 23.9% | [6] 57.7% | [8] 31% | [9] 65% | [10] 32.3%
active: [7] 6.14%

Clc1cccc(Cl)c1Cl
inactive: [1] 102% | [2] 101% | [3] 99.5% | [4] 99% | [5] 107% | [6] 113% | [7] 65.1% | [8] 85.9% | [9] 96.1% | [10] 122%
